# Screen size: about 410,000 compounds; about 18,000 (4.4%) were called active. Another 7% or so got no clear call; they are omitted. Rule as the data show it: active = activity change below about -60%; inconclusive = no clear call, values can overlap the other calls; inactive = above about -39%. Many of the other results were omitted from the sample, so actives are more common in it than they were.
# Experiment: qHTS Assay for inhibitors of the human cytomegalovirus (HCMV)
# Conditions: HFF cells, HCMV-luciferase reporter, 72 h; at 57.5 µM; hits give low values
# From the text: NCGC Assay Overview: Infection with human cytomegalovirus (HCMV) continues to pose significant threats for pregnant women and immunocompromised hosts. HCMV causes serious morbidity and mortality in transplant recipients, and congenital HCMV is the leading infectious cause of mental retardation and deafness in children. In the 1990s, the annual costs associated with the disease burden of congenital CMV were estimated at around $2 billion. A HCMV vaccine is not available yet and HCMV therapies result in intolerable side effects and emergence of drug resistant viruses. […] Towards this goal we have developed and characterized a luciferase HCMV reporter that was initially used in 96 well plates and then optimized to 1536-well plates for utilization in screening of the MLSMR collection, the NGCG diversity collection and the NCGC Pharmaceutical Collection of approved and investigational drugs.
# NCGC Assay Protocol Summary:
# This is a cell-based assay for HCMV inhibition in HFFs cells. The screening used 2 compound doses and the HCMV-luciferase at MOI of 1 PFU/cell. Cells were treated and infected with HCMV. At 72 h post infection cell lysates were collected and luciferase activity was determined using the Glomax-Multi + Detection System (Promega, Madison, WI). Data were normalized to the controls for basal activity (buffer only) and known HCMV inhibitors Salinmoycin.
# 1536-well assay protocol for the assay:
# (1) Add 3 ul CMV/HFF cell culture. 1000 cells/well in DMEM nirmal media.
# (2) Incubate 16 hr at 37C.
# (3) Add 23 nl control compound, 10uM of Salinomycin.
# (4) Add 23 nl compounds in DMSO solution.
# (5) Add 3 ul CMV suspension. Final 1 puf/ul, Virus stock 2000pfu/ul
# (6) Incubate 72 hrs at 37C.
# (7) Add 4 ul OneGlo Luc Reagent.
# (8) Incubate 5 min at room temperature.
# % is scaled to controls: 0 for no effect and ±100 for the full control effect.
row,SMILES,"activity change, negative = inhibition"
1,O=S(=O)(NCC(c1ccco1)N1CCOCC1)c1cc(F)ccc1F (configuration not stated),10.6% (inactive)
2,CC(=O)N1CCc2ccc(N)cc21,-18% (inactive)
3,CC1(C)CC2CC(C)(CN2c2ncnc3ccc(Br)cc23)C1 (configuration not stated),-62.4% (active)
4,CSc1nsc(NC(=O)Nc2ccccc2)n1,-76.6% (active)
5,Cc1ccc(C(=O)NC(=S)Nc2ccc(N3CCOCC3)cc2)cc1,-103% (active)
6,COc1ccc(OC)c2sc(N3CCN(C(=O)C4COc5ccccc5O4)CC3)nc12 (configuration not stated),-1.41% (inactive)
7,COc1ccc(S(=O)(=O)N/N=C\c2ccc(OC)c(COc3ccc(C)cc3[N+](=O)[O-])c2)cc1,12.7% (inactive)
8,CCOC(=O)C1CCCN(CC(=O)Nc2cc(C)c3c(=O)oc4ccccc4c3n2)C1 (configuration not stated),17.3% (inactive)
9,O=C(CCc1ccc(S(=O)(=O)N2CCOCC2)cc1)Nc1ccc2ccccc2c1,-9.83% (inactive)
10,c1ccc2c(-c3nn4nnnc4c4ccccc34)cccc2c1,49.8% (inactive)
11,CCOc1ccc(C(=O)/C=C/c2cn(CC(O)CN3CCCCCC3)c3ccccc23)cc1 (configuration not stated),-29% (inactive)
12,CCS(=O)(=O)c1ccc2c(c1)N(S(=O)(=O)c1ccccc1)CC(C(=O)O)O2 (configuration not stated),4.24% (inactive)
13,CCOC(=O)CN(C(=O)COc1nc(C)cc(C)c1C#N)c1ccc(Cl)cc1,-1.87% (inactive)
14,COC(C(=O)Nc1ccc(S(=O)(=O)Nc2ccc(C)c(C)c2)cc1)c1ccccc1 (configuration not stated),-97.3% (active)
15,Cc1ccccc1NCC(=O)N/N=C\c1ccc([N+](=O)[O-])s1,-78.2% (active)
16,COc1cccc(NC(=O)C2C(c3ccccc3)C2(Cl)Cl)c1 (configuration not stated),-32.5% (inactive)
17,CCOC(=O)CNC(=O)/C=C/c1c(Cl)cccc1Cl,-12.3% (inactive)
18,Cc1ccccc1NC(=O)Cn1cc(C(=O)c2cccs2)c2ccccc21,-22.9% (inactive)
19,COc1ccc2cc(CNc3ccc(OC)c(OC)c3)c(=O)n(CC(=O)Nc3ccccc3F)c2c1,9.9% (inactive)
20,CC(C)c1ccc(C2CC(=O)N3CN(C4CCCCC4)CSC3=C2C#N)cc1 (configuration not stated),-5.74% (inactive)
21,COc1ccc(C(=O)NN2C(=O)C3C(c4ccccc4)C=CC(c4ccccc4)C3C2=O)cc1 (configuration not stated),-63% (active)
22,CCN(CC)c1ccc(/C=N/Nc2nc(C)cc(C)n2)c(O)c1,-102% (active)
23,CN1CCN(Cc2c(O)ccc3c2oc(=O)c2ccccc23)CC1,-78.7% (active)

row,SMILES,"activity change, negative = inhibition"
1,Oc1ccc(-c2nc3ccc(Cl)cn3c2Nc2ccc3c(c2)OCO3)cc1,12.9% (inactive)
2,Cc1cccc(N2CCN(C3=C(c4ccccc4)C(=O)c4ccccc43)CC2)c1C,-15.5% (inactive)
3,CN(Cc1cccc2ncccc12)C(=O)CC1C(=O)NCCN1Cc1ccc(F)cc1 (configuration not stated),-30.9% (inactive)
4,Cc1ccc(-n2nc(C)c(C(=O)O)c2-n2cccc2)cc1,3.17% (inactive)
5,COc1cc2[nH]c(=S)n(CCN3CCCCC3C)c(=O)c2cc1OC (configuration not stated),-75.7% (active)
6,Cn1cc(C(=O)c2ccc(Cl)cc2Cl)cc1C(=O)NN,-23.5% (inactive)
7,CC(C)(C)c1cc(C(=O)N/N=C/c2ccc([N+](=O)[O-])s2)n[nH]1,-73.9% (active)
8,O=C(OCCOc1ccccc1F)c1cc(S(=O)(=O)N2CCOCC2)ccc1F,-18% (inactive)
9,Nn1c(SCC(=O)NC2CCCc3ccccc32)nnc1C1CC1 (configuration not stated),40.9% (inactive)
10,C/C(N)=C(/C#N)C(=O)COC(=O)C1=NN(c2ccccc2)C(=O)CC1,36.4% (inactive)
11,Cc1ccsc1C1C(C#N)=C(N)OC2=C1C(=O)CC(C)C2 (configuration not stated),68.7% (inactive)
12,Cc1ccc(CCNC(=O)CN2C(=O)CSc3ccc(S(=O)(=O)N4CCOCC4)cc32)cc1,-26.9% (inactive)
13,Cc1ccccc1CSc1nc2c([nH]c3ccccc32)c(=O)n1C,34.5% (inactive)
14,CN(Cc1ccccc1)c1ncnc2onc(-c3ccc(F)cc3)c12,-33.7% (inactive)
15,CCc1ccccc1OCCSc1nc(-c2cccs2)nc2cc(=O)[nH]n12,-12.5% (inactive)
16,CC[C@H](C)C(=O)N[C@H]1CCCN1C(=O)/C=C/c1ccccc1,-28.4% (inactive)
17,COc1ccc(-c2nc3c4ccccc4n(CC(=O)Nc4ccc(C(C)=O)cc4)c(=O)n3n2)cc1,29.2% (inactive)
18,N#Cc1c(NC(=O)CCCN2C(=O)c3ccccc3C2=O)oc(-c2ccccc2)c1-c1ccccc1,-2.46% (inactive)
19,COc1cc(NS(=O)(=O)c2ccc3c(c2)OCC(C(=O)N2CCCC2)O3)cc(OC)c1 (configuration not stated),-21.9% (inactive)
20,CC(=O)N1c2ccc(S(=O)(=O)N3CCCC(C(=O)Nc4ccc(C)cc4C)C3)cc2CC1C (configuration not stated),33.5% (inactive)
21,O=C(N/N=C/C=C/c1ccccc1)C1CC1(c1ccccc1)c1ccccc1 (configuration not stated),-22.7% (inactive)
22,Cc1c(NC(=O)c2cc(=O)c3ccccc3o2)c(=O)n(-c2ccccc2)n1C,2.18% (inactive)
23,CCn1c(-c2cccnc2Cl)nc2cc(C)c(C)cc21,-25.4% (inactive)

row,SMILES,"activity change, negative = inhibition"
1,Cc1ccc(-c2cc(C(F)(F)F)c(C#N)c(SCC(=O)Nc3ccccc3)n2)cc1,1.85% (inactive)
2,O=C(CSc1nc(-c2cccc(F)c2)[nH]c1-c1ccccc1)Nc1ccc2c(c1)OCO2,-87.5% (active)
3,CCCCNC(=O)CN1C(=O)NC(Cc2ccccc2)(Cc2ccccc2)C1=O,-14.4% (inactive)
4,O=C(Nc1ccc(N2CCN(C(=O)c3ccccc3)CC2)c(Cl)c1)c1cccnc1,-70.9% (active)
5,Cc1nc(SCC(=O)NC2CCCCC2C)c(C#N)c(C)c1C (configuration not stated),-103% (active)
6,O=C(c1cc(C(=O)N2CCN(c3ccc(F)cc3)CC2)cc([N+](=O)[O-])c1)N1CCN(c2ccc(F)cc2)CC1,-66.2% (active)
7,Cc1cccc(C)c1-n1nnnc1C1C(=O)NC(=S)N1c1ccccc1 (configuration not stated),26.7% (inactive)
8,COc1cccc(CNC(=O)c2cc(=O)[nH]c3ccc(S(=O)(=O)N4CCCCC4)cc23)c1,0.829% (inactive)
9,CC1Oc2ccccc2N(Cc2cccnc2)C1=O (configuration not stated),49.3% (inactive)
10,CCOC(=O)Cn1c(=O)n(-c2ccccc2OC)c2nc(-c3cccc(F)c3)nc(C(N)=O)c21,1.14% (inactive)
11,Cc1ccc(Cl)cc1NC(=O)CSc1nc2ccccc2nc1Cc1ccccc1,36.7% (inactive)
12,NC(=O)CSc1nc2c(oc3ccccc32)c(=O)n1Cc1ccccc1,-22.4% (inactive)
13,CC(C)(C)C1CCc2c(sc(NC(=O)c3ccccc3F)c2C(=O)N2CCCCC2)C1 (configuration not stated),-1.57% (inactive)
14,COc1cc(Cn2c3ccc(NC(=O)CC(C)c4ccccc4)cc3c(=O)n2C)ccc1F (configuration not stated),-10.4% (inactive)
15,O=C1CCC(C(=O)OCC(=O)Nc2ccc(OC(F)F)cc2)=NN1,5.49% (inactive)
16,N#CCCN(CCC#N)c1nnc(-c2ccccc2)s1,3.02% (inactive)
17,Cc1ccc(CN2CCC(CNC(=O)c3cnn(-c4ccc(C)cc4)c3C3CCN(C(=O)OC(C)(C)C)CC3)CC2)cc1,0% (inactive)
18,COC(=O)C1(O)CC(C(C)C)=NN1C(=O)c1ccc(Cl)cc1 (configuration not stated),27.1% (inactive)
19,OCC1(Cc2ccccc2C(F)(F)F)CCN(Cc2ccncc2)CC1,71% (inactive)
20,COc1cc(/C=C2/SC(=S)N(Cc3ccccc3)C2=O)cc(OC)c1O,-63.1% (active)
21,O=C(Nc1ccc2oc(-c3ccc(O)c(Br)c3)nc2c1)c1cc2ccccc2o1,17.1% (inactive)
22,Clc1ccc2c(c1)C1=C(C(c3ccncc3)O2)C(c2ccc(Br)cc2)n2ncnc2N1 (configuration not stated),-78.3% (active)
23,CN1CCN(S(=O)(=O)c2cccc(C(=O)Nc3cccc(S(N)(=O)=O)c3)c2)CC1,-17.3% (inactive)

row,SMILES,"activity change, negative = inhibition"
1,O=C(c1ccco1)N(Cc1nc2ccccc2c(=O)[nH]1)C1CCCC1,-0.921% (inactive)
2,CCOC(=O)CN1C(C(=O)c2ccccc2)=C(OC(=O)C(C)(C)C)c2ccccc2S1(=O)=O,-14% (inactive)
3,O=C(CCOc1ccccc1)N(Cc1cccnc1)c1nc2ccc(Cl)cc2s1,-5.41% (inactive)
4,Clc1ccc(-n2nnnc2-c2cnc(-c3ccccn3)nc2-c2cccs2)cc1,-103% (active)
5,COc1ccc2c(c1)C(=C(C#N)C#N)C(=O)N2CCc1ccccc1,32.5% (inactive)
6,CC(C)Oc1ccccc1C(=O)NC(CO)C(=O)O (configuration not stated),0.22% (inactive)
7,O=C(Nc1ccc(S(=O)(=O)N2CCC(c3nc4ccccc4s3)CC2)cc1)c1ccccc1F,-12.7% (inactive)
8,Cc1ccc(CNC(=O)CCc2c(C)nn(-c3ccc(N4CCCC4)nn3)c2C)cc1,19.6% (inactive)
9,CCCOc1cccc(C(=O)Nc2cccc(NC(=O)c3ccc(C(C)(C)C)cc3)c2)c1,50.3% (inactive)
10,Cc1cc(N2CCN(c3cccc(C(F)(F)F)c3)CC2)n2nc(-c3ccccc3)nc2n1,-20.6% (inactive)
11,COc1ccc(/C=N/OCc2ccccc2C#N)c(OC)c1,50.3% (inactive)
12,CCOc1ccccc1N(CC)C(=O)c1cc2ccc3cccnc3c2[nH]1,36.8% (inactive)
13,Cc1ccc(NC(=O)c2oc3ccc(S(=O)(=O)N4CCCCC4)cc3c2C)cc1Cl,-4.09% (inactive)
14,CN1OC[C@@H]2CN(C(=O)C(C)(C)C)[C@H](c3ccc(-n4ccnc4)cc3)C[C@@H]21,22.3% (inactive)
15,CCOC(=O)c1cccc(NC(=O)C2CCN(c3ncnc4c3nc3n4CCCCC3)CC2)c1,4.29% (inactive)
16,CCC1OC(c2ccc([N+](=O)[O-])cc2)=Nc2ccccc21 (configuration not stated),13.9% (inactive)
17,O=C(Nc1ccc(-c2nc3cc(NC(=O)c4ccccc4Cl)ccc3o2)cc1)c1ccccc1Cl,-35.6% (inactive)
18,CCOc1ccc(NS(=O)(=O)c2ccc(Cl)c(C(=O)N(C)Cc3cccnc3)c2)cc1,-5.24% (inactive)
19,CCN(CC)C(=O)C1=C(C)N(Cc2ccc(C(C)(C)C)cc2)C(=O)C(CC(=O)NCc2cccc3ccccc23)C1 (configuration not stated),16.5% (inactive)
20,COc1ccc(CCN2C(=O)N(c3cccc(OC)c3)C(=O)C2CC(=O)Nc2ccccc2)cc1 (configuration not stated),30.6% (inactive)
21,CCN(CC)S(=O)(=O)c1ccc(NC(=O)c2cccnc2Cl)c(NC(=O)c2cccnc2Cl)c1,-100% (active)
22,Cc1ccccc1NC(=O)Cn1c(=O)n(CC2CCC(C(=O)NCCc3ccccc3)CC2)c(=O)c2ccccc21 (configuration not stated),16.2% (inactive)
23,CCN1CCN(c2ncc3c(n2)CC(c2ccccc2O)CC3=O)CC1 (configuration not stated),-2.14% (inactive)

# — PubChem BioAssay AID1259415 (National Center for Advancing Translational Sciences (NCATS), 2018)
